# Source: PubChem BioAssay (National Center for Advancing Translational Sciences (NCATS))
# KDM5B inh = Primary screen for KDM5B Histone Demethylases FDH-coupled qHTS. Lysine-specific demethylase 5B (Homo sapiens), Q9UGL1. KDM5B demethylase, FDH-coupled NADH fluorescence (FDH is formaldehyde dehydrogenase). Potency, µM (series often up to 57.7 µM), actives largely listed as inhibitors. hit rate 2.6% among 220,000; active means well fitted inhibition curve with a large enough effect; inconclusive means small, poorly fitted or top-dose-only effect; inactive means no such curve, though single readings can be large or run the other way; further: potency means the concentration at half of the fitted maximal effect; 0% is about no effect; nearly all actives have a fitted effect of over 70% in size
#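 Compound dilutions met 200 nM (final) KDM5BΔAP for 10 min at room temperature before substrate addition. The substrate mix held 12.5 µM H3K4me3 with cofactors 25 µM α-ketoglutarate and 50 µM Fe²⁺. NADH signal gain over 30 min defined activity.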
# IP6K1 inhibitor = Primary qHTS assay for small molecule inhibitors of Inositol hexaphosphate kinase 1 (IP6K1) | Inositol hexakisphosphate kinase 1 (Homo sapiens), Q92551 | IP6K1 kinase, ADP-Glo luminescence, 2 h; active compounds read low | activity change, % (series mostly up to about 58 µM) | hit rate 0.81% among 140,000 | AID 1645851, 2021; in the data active means activity change below about -25%; further: on the % scale 0 is the no-effect control and ±100 the full control effect
# Target sequence (Q92551 whole entry, looked up): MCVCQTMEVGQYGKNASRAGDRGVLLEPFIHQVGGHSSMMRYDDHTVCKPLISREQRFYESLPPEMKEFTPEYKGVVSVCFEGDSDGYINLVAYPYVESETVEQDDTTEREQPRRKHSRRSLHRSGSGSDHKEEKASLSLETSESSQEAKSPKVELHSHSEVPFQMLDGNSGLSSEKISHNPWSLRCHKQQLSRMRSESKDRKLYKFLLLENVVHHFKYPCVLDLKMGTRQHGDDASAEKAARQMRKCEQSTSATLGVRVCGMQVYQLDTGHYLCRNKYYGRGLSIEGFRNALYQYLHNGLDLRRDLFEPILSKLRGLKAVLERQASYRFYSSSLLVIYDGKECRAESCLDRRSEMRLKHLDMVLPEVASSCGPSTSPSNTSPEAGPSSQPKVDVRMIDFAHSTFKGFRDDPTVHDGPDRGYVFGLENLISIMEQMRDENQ
#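 ADP-Glo luminescence measures ADP made by human IP6K1 during a 2 h RT reaction with ATP/IP6 (mix at 1.3 mM/130 uM); top library doses 57.5 and 19.1 uM final.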
# Active calls of the source: *; i = inactive; ? = inconclusive; · = no result given. Sampled rows, rich in hits. Any-hit rate of the full collection: about 2.7%.
SMILES,KDM5B inh,IP6K1 inhibitor
CC(=O)N1C[C@@H]2CCCN3CCC[C@@H]([C@H]23)[C@H]1CCCC(=O)N(C)C,20µM*,1
Cc1ccc(CN2CC3ON=C(C(=O)O)C3C2)cc1 (stereo unspecified),?,4
COc1cccc(-c2ccc(C(=O)N3CCC(N[S+](=O)([O-])c4ccccc4)CC3)cc2)c1,·,9
CS(=O)(=O)Nc1cc(-c2noc([C@@H]3CCCN3Cc3ccccc3)n2)ccn1,?,-10
O=C(NCCc1noc(-c2ccccc2)n1)C1NCCc2[nH]cnc21 (stereo unspecified),35µM*,18
COc1ccc(C(=O)N[C@@H]2CN(c3ccccn3)C[C@H]2CN(C)C)c(OC)c1,28µM*,23
CNC(=O)c1nn(CN2CCN(Cc3cc(C)ccc3OC)CC2)c(=O)c2ccccc12,i,·
c1cc(-c2noc([C@@H]3CCCN3C3CCOCC3)n2)cc(N2CCCC2)n1,?,0
Cc1nnc2ccc(N3CCC(NC(=O)c4cccc(C(F)(F)F)c4)CC3)nn12,·,-9
O=C(O)CC[C@@H]1CN(c2cnccn2)CC[C@@H]1N1CCOCC1,?,1
NCC(O)C(F)(F)F (stereo unspecified),i,·
COc1c(Br)cc(F)cc1NC(=O)Cc1coc2cc3c(cc12)CCC3,i,·
Clc1ccc(CN2CCC[C@H]2c2nc(-c3ccc(N4CCOCC4)nc3)no2)cc1,35µM*,25
CCCNC(=O)Cc1csc2nc(C)c(-c3cc(C)n(-c4cccc(C)c4C)n3)c(=O)n12,?,14
COc1cccc(-c2cc(C(=O)NCC#N)c3cnn(C)c3n2)c1,·,5
CNC(=O)c1cc(Nc2cccc(N(C)C)c2)cc2c1OCCN2Cc1cccnc1,?,-19
CNC(=O)c1cc(-c2cccc(F)c2)nc2c1cnn2C,·,15
COCCNC(=O)c1cc(C2CC2)nc2c1c(C1CCCN1)nn2C (stereo unspecified),79µM*,4
CCc1noc(-c2cccn3c(CNC(=O)c4ccoc4)nnc23)n1,14µM*,2
COCCCNc1ncnc2sc3c(c12)CCNC3,25µM*,2
O=C1CCN(CC(O)COCc2ccco2)c2cc3c(cc2CN1Cc1ccccc1)OCO3 (stereo unspecified),·,-3
CNC(=O)c1cc(-c2ccccc2O)cc2c1OCCN2Cc1cccnc1,32µM*,3
COC[C@@H]1CCCN1Cc1cc2cc3c(cc2[nH]c1=O)OCO3,28µM*,11
O=C(c1cc(F)cc(F)c1)N1CCC(Oc2ncccc2C(=O)N2CCCCC2)C1 (stereo unspecified),i,0
C=CCNC(=O)c1cccc2c(C)nnn12,32µM*,7
SMILES,KDM5B inh,IP6K1 inhibitor
CCn1c(C)cc(C(=O)CSc2nnc(CN3CCOCC3)n2-c2ccccc2)c1C,i,·
COCCNC(=O)C1(C)CN(C)Cc2ccc(Nc3ccccc3)nc21 (stereo unspecified),i,12
CN(Cc1ccccc1)C(=O)CCc1ccnc(N2CCOCC2)c1,25µM*,1
COc1cccc(CC(=O)NC2CCN(c3cc(-c4cccs4)[nH]n3)C2)c1 (stereo unspecified),28µM*,-9
O=C(NC1CCCC1)N1c2ccccc2CC1c1noc(C2CCOCC2)n1 (stereo unspecified),i,12
CCn1cnc2c1c(=O)n(CC(=O)N(c1ccccc1)C1CCCCC1)c(=O)n2Cc1ccccc1,i,·
O=C(NCc1cccc(F)c1)C1CCN(Cc2ccccc2-c2ccccc2F)CC1,·,28
CN(C)C[C@@H]1CN(c2ncccn2)C[C@H]1NC(=O)c1ccncc1,25µM*,21
c1cncc(-c2nc(NCc3ccncc3)c3ccccc3n2)c1,i,·
CCc1noc(-c2cccn3c(CNC(=O)c4ccccn4)nnc23)n1,25µM*,14
C[S+](=O)([O-])c1ccc(-c2nc(C(=O)NCc3cccs3)n3ccccc23)cc1,i,13
COCCN(C)C(=O)c1nc2nc(-c3ccccc3)c(Cl)cc2n1C,?,-1
CCc1ccc(NC(=O)N2CCc3cc(S(=O)(=O)N4CCC(C)CC4)ccc32)cc1,i,·
O=C1Nc2ccc(-c3ccc4c(c3)OCO4)cc2C(=O)N2CCN(C(=O)NC3CCCCC3)C[C@H]12,11µM*,-9
CN(CCO)C[C@@H]1CN(C(=O)c2nc3ccccc3[nH]c2=O)C[C@@H]1CO,28µM*,9
COc1ccc2c(Cl)c(C(=O)OCC(=O)Nc3ccccc3F)sc2c1Cl,i,·
Cc1ccc(NC(=O)C(C#N)=C2CCC(C)CC2)cc1 (stereo unspecified),i,·
O=C(Nc1ccc(Cl)cc1)c1nc2c(o1)CCN(Cc1cccc(O)c1)CC2,32µM*,-9
Cc1ccc(-c2ncc(NC(=O)c3ccc(F)c(F)c3)cn2)cc1,?,-6
Cc1cc(C)c([S+](=O)([O-])c2nnn3c2nc(NCc2ccncc2)c2ccccc23)c(C)c1,?,7
CN(C)CCNC(=S)NCc1cccs1,i,·
CC1(CCCCc2ccccc2)COc2ccc(C(=O)NC3CC3)cc2N1 (stereo unspecified),28µM*,5
CC12CC3CC(C)(C1)CC(c1ccc(O)cc1)(C3)C2,i,·
CCCCCCNC(=S)Nc1ccccc1,i,·
O=C(O)Cn1ccc2cc(OCC3CCN(C(=O)COc4ccccc4)CC3)cnc21,35µM*,-8
SMILES,KDM5B inh,IP6K1 inhibitor
O=C(c1ccc(C(F)(F)F)cc1)N1CCC(C(=O)N2CCC(c3ccccc3)CC2)CC1,·,16
COc1ccc(OC)c(S(=O)(=O)N2CCC(Oc3ccccc3-c3nc(C)no3)C2)c1 (stereo unspecified),?,13
O=C(c1ccc(Cl)cc1O)N1CCN(S(=O)(=O)c2ccc(Br)cc2)CC1,i,·
Cc1noc(-c2cccs2)c1C(=O)NCCCCc1ccccc1,32µM*,-10
O=C1Nc2ccc(-c3ccccc3F)cc2C(=O)N2CCN(C(=O)c3ccco3)C[C@@H]12,35µM*,-1
O=C(Cc1ccccc1)Nc1sc2c(c1C(=O)Nc1ccccc1Cl)CCCCC2,i,-2
CCCCCC(=O)Nc1nc2c(s1)C[C@@H]1[C@](C)(CO)[C@H](O)CC[C@@]1(C)[C@@H]2CC(=O)N[C@H](C)c1ccccc1,i,-2
Fc1ccc(Cc2noc(-c3nc(-c4ccc5c(c4)OCO5)no3)n2)cc1,?,0
COCCN1CCNc2cc(Nc3ccc(N4CCOCC4)cc3)ncc2C1,?,-17
COc1ccccc1NC(=O)N1CCC(CCc2ccc(C)cc2)CC1,i,·
Cc1ccc([N+](=O)[O-])cc1S(=O)(=O)N1CCn2cccc2C1c1ccccc1 (stereo unspecified),?,-5
COC(=O)c1c(NC(=O)c2ccccc2)c2cc(NC3CCOCC3)cnc2n1CC1CCCO1 (stereo unspecified),i,2
